The list is not random: actives were taken first. Their share in the collection is about 21%.
Pf growth 48h: P. falciparum growth inhibition at 48 hours (one generation); P. falciparum luciferase growth in erythrocytes, 48 h; Potency, µM (doses to about 28.7 µM), for inactives: at the highest dose activity change, negative = inhibition, most hits filed as inhibitors; 310,000 compounds, 5.9% hits; AID 504832; active = well fitted inhibition curve with a large enough effect; inconclusive = small, poorly fitted or top-dose-only effect, or another doubt; inactive = no such curve, though single readings can be large or run the other way; also: potency is read from the fitted curve at half-maximal effect; % is scaled to controls: 0 for no effect and ±100 for the full control effect
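Luminescence readout; reporter = integrated firefly luciferase in P. falciparum. RBC culture at 2% hematocrit, 0.1% parasitemia final, 37 C/5% CO2; decreased signal taken as growth inhibition.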
Cycloheximide cs: counter-screen for Shiga toxin inhibitors: cycloheximide protein synthesis inhibition. max response, %. cell reporter, cycloheximide protein synthesis inhibition counterscreen. 300,000 compounds, 12% hits; in the data active = max response mostly above about 13%, no sharp cut-off; inactive = mostly below about 14%; also: read at 38.3 µM for the half of the compounds with a filed dose; 0% is about no effect
Shiga toxin inh: blocks Shiga toxin action in Vero cells. Vero cells, Shiga toxin protein synthesis inhibition reporter. inhibition, % at 38.7 µM. 290,000 compounds, 9.2% hits; in the data active = inhibition mostly above about 28%, no sharp cut-off; inactive = mostly below about 43%; also: 0% is about no effect
NS1 function inh: inhibitors of influenza NS1 protein function; AID 2326; 270,000 compounds, 0.4% hits; Potency, µM (series often up to 46.1 µM), for inactives: at the top dose activity, positive = more growth; also: potency is read from the fitted curve at half-maximal effect; actives are rising curves; nearly all actives have a fitted effect of over 50% in size
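OD600 was taken as the measure of yeast growth restored by compound in an NS1-expressing S. cerevisiae strain. Cells had been washed out of glucose medium and diluted 1:100 into galactose -URA medium, pH 6.0.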
Pf growth 96h: P. falciparum growth inhibition at 96 hours | P. falciparum luciferase reporter growth, 96 h | Potency, µM (series often up to 28.7 µM), for the others: top-dose activity change, negative = inhibition, usual class: inhibitors | 320,000 compounds, 6.9% hits | AID 504834; active = well fitted inhibition curve with a large enough effect; inconclusive = small, poorly fitted or top-dose-only effect, or another doubt; inactive = no such curve, though single readings can be large or run the other way; also: potency is read from the fitted curve at half-maximal effect; % is scaled to controls: 0 for no effect and ±100 for the full control effect
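Luminescence readout: decreased luciferase signal marks inhibited growth of reporter-expressing P. falciparum in infected red cells (2% hematocrit, 0.05% parasitemia final), exposed to compound two generations (96 h, 37 C, 5% CO2).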
SARS PLpro yeast: SARS-CoV PLP inhibition in yeast | Potency, µM (doses to about 32.9 µM), without a hit: top-dose activity, positive = growth rescue, hits mostly activators | 330,000 compounds, 0.19% hits | AID 485353 | S. cerevisiae expressing SARS-CoV PLpro, growth rescue; also: potency is read from the fitted curve at half-maximal effect; 0% is about no effect; nearly all actives have a fitted effect of over 55% in size
An asterisk follows results filed as active; ? = inconclusive; nt = no result shown; + = active, no number. Unless noted, calls follow the shape of the full dose curve.

SMILES	Pf growth 48h	Cycloheximide cs	Shiga toxin inh	NS1 function inh	Pf growth 96h	SARS PLpro yeast
O=S(=O)(Nc1cccnc1)c1cccc2ccccc12	nt	5	-8	nt	nt	nt
CCCCN(CCCC)S(=O)(=O)c1ccc(NC(=O)c2cccs2)cc1	nt	-5	-8	2%	0.41µM*	-9%
Cc1ccc(O)c(CNc2cccc(C)n2)c1	?	12	24	8%	27%	1%
Cc1cccc(CSc2ccc3nnc(-c4ccccn4)n3n2)c1	3.7µM*	11	3	nt	?	6%
CC(C)CCNc1nc(-c2ccco2)c2c(c1C#N)CCCC2	nt	3	-6	9%	13µM*	-8%
COc1cccc(-c2nc(-c3ccccn3)no2)c1OC	64%	37*	134*	-4%	-13%	1%
O=C(Oc1cccc2cccnc12)c1ccc2c(c1)OCCO2	-18%	70*	84*	-137%	-26%	-18%
CN(C)S(=O)(=O)c1ccc(NC(=O)c2cccnc2)cc1	nt	-5	-5	14%	-35%	-4%
Cc1ccc(OCC(=O)N2CCN(c3ccc([N+](=O)[O-])c(N4CCOCC4)c3)CC2)cc1	-26%	-3	-19	-12%	?	-3%
O=C1c2ccccc2NC(c2ccccc2O)N1c1ccc(F)cc1 (configuration not stated)	nt	67*	56*	0%	278%	0%
CC(C)(C)n1cnc2cc(NCc3cccs3)ccc21	196%	30*	120*	nt	-18%	0%
COc1cc(/C=N/Nc2ccc(Cl)c(C(=O)O)c2)ccc1OC(=O)c1ccccc1F	87%	29*	70*	8%	291%	1%
CCOC(=O)c1cc2c(=O)n3cccc(C)c3nc2n(CC(C)C)c1=NC(=O)c1ccco1	?	1	-3	2%	3.7µM*	1%
COc1ccc(C(=O)N/C(=C\c2cn(S(=O)(=O)N(C)C)c3ccccc23)C(=O)NCCCn2ccnc2)cc1	12µM*	-7	-9	-4%	24%	-5%
O=C(/C=C/c1cccs1)N1CCCC1	36%	16*	46*	-2%	32%	-2%
COc1cccc(C(=O)Nc2ccc(NC(=O)C3CC=CCC3C(=O)O)cc2)c1 (configuration not stated)	150%	24*	77*	4%	12µM*	4%
O=C(O)C[C@@H]1C(=O)O[C@@H]2C(COC(=O)c3cc(O)c(O)c(O)c3)O[C@@H](OC(=O)c3cc(O)c(O)c(O)c3)[C@@H](OC(=O)c3cc(O)c(O)c4c3[C@H]1[C@H](O)C(=O)O4)[C@H]2OC(=O)c1cc(O)c(O)c(O)c1 (some centres not stated)	3.3µM*	-3	-4	-6%	2.9µM*	1.4µM*
O=C(COc1ccc(Cl)cc1Cl)Nc1ccccn1	-82%	-11	-23	-10%	nt	-27%
COc1ccccc1N1C(=O)CC(Sc2n[nH]c(-c3cccc(C)c3)n2)C1=O (configuration not stated)	9%	-2	9	-64%	265%	-83%
O=C(COC(=O)COc1ccccc1[N+](=O)[O-])NCc1ccc2c(c1)OCO2	nt	nt	nt	nt	nt	-4%
Cc1cc(Cl)ccc1OCC(=O)Nc1ccccc1NS(=O)(=O)c1cccs1	11%	23*	23	?	2%	-1%
CCc1nnc(NC(=O)c2cccc(NC(=O)C(C)C)c2)s1	68%	45*	67	14%	43%	1%
Cn1ccc(C(=O)Nc2ccc3c(c2)OCCO3)n1	12%	49*	71*	-21%	75%	-4%
COc1ccc(/C=N\NC(=O)c2ccc(-c3ccccc3)cc2)c(OC)c1OC	9%	1	-5	10%	0.83µM*	4%
COc1cccc(CN(C)Cc2nc(C3CC3)no2)c1	75%	-1	-1	-4%	12µM*	0%
SMILES	Pf growth 48h	Cycloheximide cs	Shiga toxin inh	NS1 function inh	Pf growth 96h	SARS PLpro yeast
O=C(NN=Cc1c(F)c(F)c(F)c(F)c1F)c1ccc(NS(=O)(=O)c2cccs2)cc1	nt	nt	nt	nt	nt	2%
COCCCN=Cc1c(-c2ccccc2)[nH]n(-c2nc3ccccc3s2)c1=O	?	16*	42	-42%	5%	-1%
COc1ccc(OC)c(NC(=O)CCCC(=O)NC2CCCCC2)c1	6%	1	-10	-2%	?	-5%
COC(=O)CCC(=O)OC1(C)C(=O)C=C2C=C(C3CC3)N(CCCOC(C)C)C=C2C1=O (configuration not stated)	10µM*	-4	-2	0%	1.9µM*	-3%
Clc1ccc(CN2CCC(c3nc4ccc(Cl)cc4[nH]3)CC2)cc1	10µM*	1	-16	-32%	?	2%
COc1ccc(/C=c2\s/c(=C\C(=O)C(C)(C)C)[nH]c2=O)cc1O	?	15*	7	-4%	4.1µM*	-1%
Cc1cc(NCc2ccccc2)n2ncc(-c3ccccc3)c2n1	164%	67*	93*	-9%	156%	-7%
CCOC(=O)N1CCN(c2cccc(C)c2C)CC1	4%	-5	-17	-7%	-17%	-34%
CCc1noc(C)c1C(=O)OCC(=O)N(C)c1c(N)n(Cc2ccccc2)c(=O)[nH]c1=O	0%	nt	nt	nt	1%	-2%
Cc1cccc(N(Cc2ccccc2)C(=O)CN2C(=O)NC3(CCCC3)C2=O)c1	?	nt	nt	nt	?	-2%
COc1cc(CN(C(=O)c2ccco2)c2ccc(C)cc2)ccc1O	12µM*	-1	-1	-4%	?	-1%
O=C(NC(=S)NNC(=O)c1ccccc1O)c1ccccc1	?	29	55*	-49%	?	4%
CN(CC1CCCO1)S(=O)(=O)c1ccc(C(=O)Nc2nnc(-c3ccccc3)o2)cc1 (configuration not stated)	?	4	10	-8%	?	-6%
Cc1cc(=O)oc(C)c1C(=O)Nc1ccc(N(C)C)cc1	-6%	1	15	-1%	26%	-1%
CC(=O)c1cc(C)ccc1OC(=O)c1cccnc1	-23%	1	-7	1%	9.3µM*	-4%
O=[N+]([O-])c1ccccc1CSc1ccccn1	50%	11	53*	6%	23%	0%
Cc1ccc(N(C)C(=O)Oc2cccc3cccnc23)cc1	-3%	-3	34	-8%	18%	-6%
Cc1ccc2[nH]c(SCC(=O)N3CCOCC3)nc2c1C	124%	52*	98*	0%	1%	2%
O=C(N/N=C/c1ccccc1OC(=O)c1ccc2c(c1)OCO2)c1cccc(F)c1	9%	16	64*	9%	6%	13%

Screening results deposited in PubChem BioAssay by National Center for Advancing Translational Sciences (NCATS).
